Laboratory results reported in PubChem BioAssay (EPA / NIEHS).
Active and inactive are the calls of the source. The calls were made as follows: active = hit-call score of the fitted dose curve at least 0.9, where 1 is the maximum; inactive = score below 0.9.

Read-out: Monocyte Chemoattractant Protein-1 (MCP1), CCL2 (gene 6347)
Experiment: BSK_LPS_MCP1: BioMAP Diversity Plus: LPS Assay for Monocyte Chemoattractant Protein-1 (MCP1) Biomarker Activity (AID 2283081);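 as to AC50: secreted MCP-1 protein quantified by ELISA in culture supernatant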
Conditions: primary human HUVEC with PBMC; actives raise or lower the signal
Method in brief: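 ELISA read-out of MCP-1 after 24 h chemical dosing of a human umbilical vein endothelial cell/peripheral blood mononuclear cell co-culture stimulated with LPS. Gain or loss of signal fitted relative to DMSO controls.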

outcome, inactive:
c1ccc2occc2c1
C#CC(O)C(CC)CCCC (stereo not given)
COC(=O)CCC(=O)OC
O=Cc1ccccc1C=O
CCCC[C@H]1CN(CC2CCOCC2)C(=O)OC12CCN(C1(C)CCN(C(=O)c3c(C)ncnc3C)CC1)CC2
Oc1ccccc1O
O=C1OC(c2ccc(O)cc2)(c2ccc(O)cc2)c2ccccc21
CC1=C(C)S(=O)(=O)CCS1(=O)=O
O=C(Oc1ccccc1)c1cccc(C(=O)Oc2ccccc2)c1
CC(C)c1cccc(C(C)C)c1NC(=O)NS(=O)(=O)c1cc(C(C)(C)O)co1
CC(=O)O
CCCCC(CC)COC(=O)CCCCCCCC(=O)OCC(CC)CCCC (stereo not given)
O=NO
C=CCc1ccc(OC)c(OC)c1

AC50, active:
O=C(N[C@@H](c1ccccc1)[C@@H]1CCCCN1)c1cccc(C(F)(F)F)c1Cl 22.7 µM
